Source: PubChem BioAssay (EPA / NIEHS)
Activity calls are given as the source filed them. Rule for the calls: active = hit-call score of the fitted dose curve at least 0.9, where 1 is the maximum; inactive = score below 0.9.

Assays:
Conditions in all cases: mRNA level, 48 h; actives raise or lower the signal
[1] = read-out: MYC, MYC (gene 4609); experiment: LTEA_HepaRG_MYC: Life Technologies and Expression Analysis (LTEA) Assay for MYC using HepaRG (AID 2283518)
Method in brief: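 Differentiated human HepaRG cells, plated 48 h then switched to serum-free induction medium, were exposed in duplicate for 48 h to 8-point half-log series up to 100 uM in 0.5% DMSO. MYC mRNA measured by qRT-PCR, normalized to ACTB/GAPDH/POLR2A.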

[2] = read-out: matrix metalloproteinase-3 (MMP3), MMP3 (gene 4314); experiment: LTEA_HepaRG_MMP3: Life Technologies and Expression Analysis (LTEA) Assay for matrix metalloproteinase-3 (MMP3) using HepaRG (AID 2283519)
Method in brief: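 Human liver HepaRG cultures received chemicals (top concentration 100 uM, 0.5% DMSO) for 48 h in duplicate. MMP3 mRNA induction or loss was then assessed via TaqMan qRT-PCR with housekeeping-gene normalisation.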

[3] = read-out: Paternally Expressed 10 (PEG10), PEG10 (gene 23089); experiment: LTEA_HepaRG_PEG10: Life Technologies and Expression Analysis (LTEA) Assay for Paternally Expressed 10 (PEG10) using HepaRG (AID 2283520)
Method in brief: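 qRT-PCR read-out: PEG10 mRNA normalised to three housekeeping genes, fitted bidirectionally against 0.5% DMSO vehicle. HepaRG cells received test chemicals for 48 h in serum-free induction medium, 8 points, top 100 uM, half-log steps.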

[4] = read-out: Nuclear factor NF-kappa-B p105 subunit (Homo sapiens) (UniProt P19838); experiment: LTEA_HepaRG_NFKB1: Life Technologies and Expression Analysis (LTEA) Assay for Nuclear Factor Kappa B Subunit 1 (NFKB1) using HepaRG (AID 2283521);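 note: TaqMan qRT-PCR transcript normalised to ACTB GAPDH and POLR2A housekeeping genes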
Method in brief: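 Differentiated human HepaRG cells in serum-free induction medium with 0.5% DMSO were exposed for 48 h to eight half-log concentrations, top 100 uM, in duplicate. NFKB1 mRNA measured by Fluidigm TaqMan qRT-PCR, normalised to ACTB, GAPDH and POLR2A; bidirectional fit versus DMSO.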

[5] = read-out: Protein phosphatase 2A (PPP2R4), PTPA (gene 5524); experiment: LTEA_HepaRG_PPP2R4: Life Technologies and Expression Analysis (LTEA) Assay for Protein phosphatase 2A (PPP2R4) using HepaRG (AID 2283522)
Method in brief: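 HepaRG, 48 h exposure, 8-pt half-log series from 100 uM, 0.5% DMSO vehicle, duplicates. Readout: PPP2R4 mRNA, Fluidigm qRT-PCR, housekeeping-normalized. Bidirectional curve fit vs DMSO baseline.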

[6] = read-out: Phosphatase and tensin (PTEN), PTEN (gene 5728); experiment: LTEA_HepaRG_PTEN: Life Technologies and Expression Analysis (LTEA) Assay for Phosphatase and tensin (PTEN) using HepaRG (AID 2283523)
Method in brief: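 Expression of PTEN is quantified in the human liver line HepaRG following two days of dosing (top concentration 100 uM, half-log dilutions, 0.5% DMSO). Values derive from bidirectional curve fitting relative to DMSO controls.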

[7] = read-out: solute carrier (SLC22A1), SLC22A1 (gene 6580); experiment: LTEA_HepaRG_SLC22A1: Life Technologies and Expression Analysis (LTEA) Assay for solute carrier (SLC22A1) using HepaRG (AID 2283524)
Method in brief: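 Transcript induction or suppression of SLC22A1 in human HepaRG cultures is scored after 48 h chemical treatment, with DMSO (0.5%) as baseline for bidirectional fitting. Concentrations span eight half-log points topping at 100 uM.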

[8] = read-out: Nuclear factor erythroid 2-related factor 2 (Homo sapiens) (UniProt Q16236); experiment: LTEA_HepaRG_NFE2L2: Life Technologies and Expression Analysis (LTEA) Assay for Nuclear factor erythroid 2-related factor 2 (NFE2L2) Transcription Factor using HepaRG (AID 2283527);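 note: TaqMan qRT-PCR transcript level normalised to ACTB GAPDH and POLR2A housekeeping genes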
Method in brief: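 Human liver HepaRG line treated in duplicate for 48 h with an eight-point series topping at 100 uM. Gene expression of NFE2L2 by qRT-PCR, bidirectionally fitted against the vehicle control.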

[9] = read-out: succinate dehydrogenase complex iron sulfur subunit B (SDHB), SDHB (gene 6390); experiment: LTEA_HepaRG_SDHB: Life Technologies and Expression Analysis (LTEA) Assay for succinate dehydrogenase complex iron sulfur subunit B (SDHB) using HepaRG (AID 2283528)
Method in brief: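 HepaRG cells (~100,000/well, plated 48 h) exposed in duplicate for 48 h in serum-free induction medium to 8-point half-log series from 100 uM in 0.5% DMSO; mRNA by qRT-PCR normalised to ACTB, GAPDH, POLR2A; bidirectional fit versus DMSO.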

[10] = read-out: Signal transducer and activator of transcription 3 (Homo sapiens) (UniProt P40763); experiment: LTEA_HepaRG_STAT3: Life Technologies and Expression Analysis (LTEA) Assay for Signal transducer and activator of transcription (STAT3) using HepaRG (AID 2283529)
Method in brief: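 In this transcriptional endpoint, HepaRG cultures receive test chemicals at up to 100 uM for 48 h, tested in duplicate. STAT3 mRNA is normalized to ACTB, GAPDH and POLR2A.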

[11] = read-out: solute carrier (SLCO1B1), SLCO1B1 (gene 10599); experiment: LTEA_HepaRG_SLCO1B1: Life Technologies and Expression Analysis (LTEA) Assay for solute carrier (SLCO1B1) using HepaRG (AID 2283530)
Method in brief: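 Differentiated human HepaRG cells, plated 48 h, switched to serum-free induction medium and exposed in duplicate for 48 h to 8 half-log concentrations (top 100 uM) in 0.5% DMSO. SLCO1B1 mRNA by TaqMan qRT-PCR, normalized to ACTB/GAPDH/POLR2A.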

[12] = read-out: Transforming Growth Factor (TGFA), TGFA (gene 7039); experiment: LTEA_HepaRG_TGFA: Life Technologies and Expression Analysis (LTEA) Assay for Transforming Growth Factor (TGFA) using HepaRG (AID 2283532)
Method in brief: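 Gene expression of TGFA was quantified by qRT-PCR after human HepaRG cells were treated for 48 h with test chemicals (eight concentrations, highest 100 uM, 0.5% DMSO). Activity in either direction was fitted relative to DMSO.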

[13] = read-out: Transforming Growth Factor (TGFB1), TGFB1 (gene 7040); experiment: LTEA_HepaRG_TGFB1: Life Technologies and Expression Analysis (LTEA) Assay for Transforming Growth Factor (TGFB1) Transporter using HepaRG (AID 2283533)
Method in brief: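 Differentiated human HepaRG cells in serum-free induction medium were exposed in duplicate for 48 h to eight concentrations (top 100 uM, half-log steps, 0.5% DMSO). TGFB1 mRNA was quantified by qRT-PCR, normalized to ACTB, GAPDH, POLR2A, and fitted bidirectionally against DMSO.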

[14] = read-out: TIMP1, TIMP1 (gene 7076); experiment: LTEA_HepaRG_TIMP1: Life Technologies and Expression Analysis (LTEA) Assay for TIMP1 using HepaRG (AID 2283534);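 note: TaqMan qRT-PCR signal normalized to ACTB GAPDH and POLR2A housekeeping genes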
Method in brief: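 Differentiated human HepaRG cells in serum-free induction medium were exposed 48 h to chemicals (8 half-log concentrations, top 100 uM, 0.5% DMSO). TIMP1 mRNA was quantified by TaqMan qRT-PCR, normalized to ACTB/GAPDH/POLR2A; bidirectional fit versus DMSO.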

[15] = read-out: Tumor necrosis factor receptor 1 (TNFRSF1A), TNFRSF1A (gene 7132); experiment: LTEA_HepaRG_TNFRSF1A: Life Technologies and Expression Analysis (LTEA) Assay for Tumor necrosis factor receptor 1 (TNFRSF1A) using HepaRG (AID 2283535)
Method in brief: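 Differentiated human HepaRG cells were exposed in duplicate for 48 h in serum-free induction medium to eight concentrations (top 100 uM, half-log steps, 0.5% DMSO). TNFRSF1A mRNA was quantified by qRT-PCR, normalized to ACTB, GAPDH and POLR2A, then fitted bidirectionally against DMSO.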

[16] = read-out: Thyroid Hormone Responsive (THRSP), THRSP (gene 7069); experiment: LTEA_HepaRG_THRSP: Life Technologies and Expression Analysis (LTEA) Assay for Thyroid Hormone Responsive (THRSP) using HepaRG (AID 2283536)
Method in brief: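 Cell model: human HepaRG, approx. 100,000 cells/well, 0.5% DMSO vehicle. Exposure lasts 48 h; phenobarbital 1 mM serves as induction positive control. Gene expression is measured by qRT-PCR against three endogenous control genes.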

[17] = read-out: sulfotransferase 2A1 (SULT2A1), SULT2A1 (gene 6822); experiment: LTEA_HepaRG_SULT2A1: Life Technologies and Expression Analysis (LTEA) Assay for sulfotransferase 2A1 (SULT2A1) using HepaRG (AID 2283531)
Method in brief: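 Differentiated human HepaRG cells in serum-free induction medium were exposed for 48 h to eight half-log concentrations (top 100 uM, 0.5% DMSO). SULT2A1 mRNA was measured by qRT-PCR, normalized to ACTB, GAPDH and POLR2A, and fitted bidirectionally against DMSO.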

[18] = read-out: UDP glucuronosyltransferase (UGT1A1), UGT1A1 (gene 54658); experiment: LTEA_HepaRG_UGT1A1: Life Technologies and Expression Analysis (LTEA) Assay for UDP glucuronosyltransferase (UGT1A1) using HepaRG (AID 2283538)
Method in brief: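 HepaRG, 48 h chemical exposure (top 100 uM, half-log 8-pt, 0.5% DMSO vehicle), duplicate wells; qRT-PCR (TaqMan, Fluidigm array) for UGT1A1 mRNA, housekeeping-normalized; bidirectional curve fit vs DMSO baseline.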

[19] = read-out: NAD(P)H dehydrogenase [quinone] 1 (NQO1), NQO1 (gene 1728); experiment: LTEA_HepaRG_NQO1: Life Technologies and Expression Analysis (LTEA) Assay for NAD(P)H dehydrogenase [quinone] 1 (NQO1) using HepaRG (AID 2283526)
Method in brief: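 qRT-PCR read-out (Fluidigm TaqMan), normalized to three housekeeping genes, after 48 h chemical exposure of HepaRG cells. Concentrations: eight points, top 100 uM, half-log steps, 0.5% DMSO vehicle. Gain or loss of signal fitted relative to DMSO.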

Measured: outcome

Chain of Signal transducer and activator of transcription 3 (Homo sapiens) (P40763 whole entry, looked up): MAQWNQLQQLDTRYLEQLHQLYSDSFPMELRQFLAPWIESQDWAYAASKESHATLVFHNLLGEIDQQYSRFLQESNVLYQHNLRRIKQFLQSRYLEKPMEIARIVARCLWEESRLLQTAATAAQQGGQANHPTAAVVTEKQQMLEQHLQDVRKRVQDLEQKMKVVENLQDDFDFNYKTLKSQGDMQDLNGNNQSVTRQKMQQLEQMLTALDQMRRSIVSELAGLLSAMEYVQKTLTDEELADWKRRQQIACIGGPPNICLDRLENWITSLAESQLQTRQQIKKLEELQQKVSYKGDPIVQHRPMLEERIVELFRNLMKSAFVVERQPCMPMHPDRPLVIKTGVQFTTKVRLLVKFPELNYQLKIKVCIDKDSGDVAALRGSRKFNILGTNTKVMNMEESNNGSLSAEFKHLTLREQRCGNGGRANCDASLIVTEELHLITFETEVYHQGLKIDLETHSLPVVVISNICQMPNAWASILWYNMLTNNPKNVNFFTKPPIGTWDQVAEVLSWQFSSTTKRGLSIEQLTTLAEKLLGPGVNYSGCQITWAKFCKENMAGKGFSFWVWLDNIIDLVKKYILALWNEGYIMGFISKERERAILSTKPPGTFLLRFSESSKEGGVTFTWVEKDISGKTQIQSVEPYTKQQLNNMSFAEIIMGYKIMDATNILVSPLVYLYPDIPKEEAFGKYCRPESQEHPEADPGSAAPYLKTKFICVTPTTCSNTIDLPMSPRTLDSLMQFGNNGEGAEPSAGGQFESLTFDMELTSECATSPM
Chain of Nuclear factor erythroid 2-related factor 2 (Homo sapiens) (Q16236 whole entry, looked up): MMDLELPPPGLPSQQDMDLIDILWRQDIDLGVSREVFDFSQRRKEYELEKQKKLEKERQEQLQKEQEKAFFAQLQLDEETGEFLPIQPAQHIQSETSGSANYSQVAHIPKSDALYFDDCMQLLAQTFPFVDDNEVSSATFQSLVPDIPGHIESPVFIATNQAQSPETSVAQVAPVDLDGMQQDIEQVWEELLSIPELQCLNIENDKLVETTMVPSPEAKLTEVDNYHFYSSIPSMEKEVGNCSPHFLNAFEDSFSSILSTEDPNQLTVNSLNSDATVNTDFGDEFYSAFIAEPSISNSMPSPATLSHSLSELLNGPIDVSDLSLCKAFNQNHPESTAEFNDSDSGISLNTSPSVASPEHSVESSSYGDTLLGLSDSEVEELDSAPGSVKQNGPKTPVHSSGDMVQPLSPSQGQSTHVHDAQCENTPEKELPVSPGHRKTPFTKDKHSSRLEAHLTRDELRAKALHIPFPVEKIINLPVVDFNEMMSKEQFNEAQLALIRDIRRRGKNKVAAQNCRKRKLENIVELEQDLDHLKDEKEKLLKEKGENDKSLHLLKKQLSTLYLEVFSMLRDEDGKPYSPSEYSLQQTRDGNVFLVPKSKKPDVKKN
Chain of Nuclear factor NF-kappa-B p105 subunit (Homo sapiens) (P19838 whole entry, looked up): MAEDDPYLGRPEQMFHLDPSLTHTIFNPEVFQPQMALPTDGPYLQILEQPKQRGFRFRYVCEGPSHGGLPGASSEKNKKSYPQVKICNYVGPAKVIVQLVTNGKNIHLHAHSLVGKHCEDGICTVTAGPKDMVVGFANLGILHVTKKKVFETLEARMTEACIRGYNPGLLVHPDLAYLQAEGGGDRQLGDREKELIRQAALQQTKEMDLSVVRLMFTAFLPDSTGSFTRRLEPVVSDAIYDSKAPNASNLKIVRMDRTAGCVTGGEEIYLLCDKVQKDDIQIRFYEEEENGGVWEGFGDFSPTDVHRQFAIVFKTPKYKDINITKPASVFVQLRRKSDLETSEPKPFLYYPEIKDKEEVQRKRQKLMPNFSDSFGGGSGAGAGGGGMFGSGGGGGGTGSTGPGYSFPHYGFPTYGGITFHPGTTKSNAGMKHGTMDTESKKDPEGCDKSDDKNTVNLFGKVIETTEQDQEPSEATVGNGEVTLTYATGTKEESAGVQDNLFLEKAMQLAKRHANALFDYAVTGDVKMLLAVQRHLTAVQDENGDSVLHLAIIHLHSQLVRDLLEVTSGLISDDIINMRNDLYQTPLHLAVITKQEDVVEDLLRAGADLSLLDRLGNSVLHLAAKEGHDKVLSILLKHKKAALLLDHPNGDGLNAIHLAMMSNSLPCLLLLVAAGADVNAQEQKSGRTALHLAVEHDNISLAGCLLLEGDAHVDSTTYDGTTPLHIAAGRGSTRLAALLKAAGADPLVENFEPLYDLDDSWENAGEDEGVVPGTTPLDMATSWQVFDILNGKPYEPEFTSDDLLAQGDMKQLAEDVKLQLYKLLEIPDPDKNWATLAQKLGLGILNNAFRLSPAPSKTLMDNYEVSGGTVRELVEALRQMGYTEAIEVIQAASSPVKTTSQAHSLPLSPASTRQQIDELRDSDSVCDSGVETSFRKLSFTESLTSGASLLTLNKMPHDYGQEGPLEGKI

O=S(=O)(O)c1ccc(N=Nc2c(O)ccc3cc(S(=O)(=O)O)ccc23)cc1
inactive: [1] | [2] | [3] | [4] | [5] | [6] | [7] | [8] | [9] | [10] | [11] | [12] | [13] | [14] | [15] | [16]

OCC(CO)(CO)CO
inactive: [1] | [2] | [3] | [5] | [6] | [7] | [8] | [10] | [11] | [17] | [12] | [13] | [14] | [15] | [16]

NC(=O)N(O)[C@@H]1COc2cc(OCc3ccccc3)ccc21
inactive: [1] | [2] | [3] | [4] | [5] | [6] | [7] | [8] | [9] | [10] | [11] | [12] | [13] | [14] | [15] | [16] | [18]

CCCCCCCC1CCC(=O)O1 (stereo not given)
inactive: [1] | [2] | [3] | [5] | [6] | [7] | [19] | [9] | [10] | [11] | [17] | [12] | [13] | [14] | [15] | [16] | [18]
